From PubChem BioAssay AID1159580 (chemical genetic matrix, 2015)
“And” between values parts separate entries of the source, which are not always exact repeats. Equal entries are not always repeated. The whole screen tested about 5,500 compounds, of which about 2,000 (36%) were called active. Inconclusive results (about 18%) are left out. No stated cut-off is given here; in the data, active means normalized growth mostly below about 0.91 (no sharp cut-off); inconclusive means no clear call, values can overlap the other calls; inactive means mostly above about 0.92. This is one part of the list.

Assay: chemical genetic growth profiling, strain panel (AID 1159580);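 further: tested at 20 µM; growth read once vehicle control cultures reached saturation at 30 °C; 1 = growth at the plate median or of vehicle wells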
Details: S. cerevisiae deletion strains, growth OD

Measured: normalized growth

C#C[C@]1(O)CCC2C3CCC4=C(CCC(=O)C4)C3CC[C@@]21C (some centres undefined)
inactive: locus YAL021C, strain ccr4, stronger effect = lower value 0.992 | locus YAL026C, strain drs2, stronger effect = lower value 0.942 | locus YAL030W, strain snc1, stronger effect = lower value 0.987 | locus YBL061C, strain skt5, stronger effect = lower value 0.993 | locus YBR009C, strain hhf1, stronger effect = lower value 0.941 | locus YBR021W, strain FUR4, stronger effect = lower value 0.977 | locus YBR023C, strain chs3, stronger effect = lower value 0.986 | locus YBR171W, strain sec66, stronger effect = lower value 0.974 | locus YBR229C, strain ROT2, stronger effect = lower value 1.01 | locus YBR231C, strain swc5, stronger effect = lower value 1 | locus YBR279W, strain paf1, stronger effect = lower value 0.982 | locus YCL011C, strain gbp2, stronger effect = lower value 0.98 | locus YCL016C, strain dcc1, stronger effect = lower value 0.994 | locus YCL029C, strain bik1, stronger effect = lower value 1.01 | locus YCL061C, strain MRC1, stronger effect = lower value 0.971 | locus YCL069W, strain vba3, stronger effect = lower value 0.973 | locus YCR088W, strain abp1, stronger effect = lower value 0.986 | locus YDL005C, strain med2, stronger effect = lower value 0.982 | locus YDL035C, strain GPR1, stronger effect = lower value 0.964 | locus YDL040C, strain nat1, stronger effect = lower value 0.989 | locus YDL074C, strain BRE1, stronger effect = lower value 1.03 | locus YDL101C, strain DUN1, stronger effect = lower value 1 | locus YDL134C, strain PPH21, stronger effect = lower value 0.981 | locus YDL185W, strain tfp1, stronger effect = lower value 1 | locus YDL192W, strain arf1, stronger effect = lower value 1.01 | locus YDR001C, strain nth1, stronger effect = lower value 0.983 | locus YDR069C, strain doa4, stronger effect = lower value 0.97 | locus YDR101C, strain arx1, stronger effect = lower value 0.984 | locus YDR150W, strain NUM1, stronger effect = lower value 1.03 | locus YDR159W, strain sac3, stronger effect = lower value 0.915 | locus YDR162C, strain NBP2, stronger effect = lower value 1.02 | locus YDR195W, strain ref2 1.07 | locus YDR297W, strain sur2, stronger effect = lower value 0.985 | locus YDR318W, strain mcm21, stronger effect = lower value 0.98 | locus YDR334W, strain swr1, stronger effect = lower value 0.996 | locus YDR335W, strain msn5, stronger effect = lower value 0.97 | locus YDR388W, stronger effect = lower value 1 | locus YDR392W, strain spt3, stronger effect = lower value 0.761 | locus YDR502C, strain sam2, stronger effect = lower value 0.985 | locus YEL003W, strain gim4, stronger effect = lower value 0.971 | locus YEL037C, strain rad23, stronger effect = lower value 0.98 | locus YEL061C, strain CIN8 (second series), stronger effect = lower value 0.969 | locus YEL061C, strain CIN8, stronger effect = lower value 1.02 | locus YER015W, strain faa2, stronger effect = lower value 0.994 | locus YER016W, strain bim1, stronger effect = lower value 0.976 | locus YER110C, stronger effect = lower value 1 | locus YER111C, strain swi4, stronger effect = lower value 1 | locus YER155C, strain BEM2 (second series), stronger effect = lower value 0.974 | locus YER155C, strain BEM2, stronger effect = lower value 1.02 | locus YER167W, strain BCK2, stronger effect = lower value 1.01 | locus YFR010W, strain ubp6, stronger effect = lower value 0.98 | locus YGL078C, strain dbp3, stronger effect = lower value 0.995 | locus YGL086W, strain mad1, stronger effect = lower value 0.99 | locus YGL167C, strain pmr1, stronger effect = lower value 0.984 | locus YGL173C, strain kem1, stronger effect = lower value 0.957 | locus YGL227W, strain vid30, stronger effect = lower value 0.98 | locus YGL240W, strain doc1, stronger effect = lower value 0.949 | locus YGL248W, strain PDE1, stronger effect = lower value 1 | locus YGL253W, strain hxk2, stronger effect = lower value 0.962 | locus YGR135W, strain pre9, stronger effect = lower value 0.981 | locus YGR252W, strain gcn5, stronger effect = lower value 0.893 | locus YHR013C, strain ard1, stronger effect = lower value 0.965 | locus YHR027C, strain rpn1, stronger effect = lower value 0.984 | locus YHR030C, strain SLT2, stronger effect = lower value 1.03 and 0.904 | locus YHR079C, strain IRE1 (second series), stronger effect = lower value 0.999 | locus YHR079C, strain IRE1, stronger effect = lower value 0.873 | locus YHR094C, strain hxt1, stronger effect = lower value 0.997 | locus YHR129C, strain ARP1, stronger effect = lower value 1.02 | locus YHR142W, strain chs7, stronger effect = lower value 0.921 | locus YHR200W, strain rpn10, stronger effect = lower value 1 | locus YIL066C, strain RNR3, stronger effect = lower value 1.02 | locus YIL073C, strain SPO22, stronger effect = lower value 0.968 | locus YIL125W, strain kgd1, stronger effect = lower value 1 | locus YIR030C, strain dcg1, stronger effect = lower value 1.02 | locus YJL092W, strain hpr5, stronger effect = lower value 0.986 | locus YJL095W, strain BCK1 (second series), stronger effect = lower value 0.991 | locus YJL095W, strain BCK1, stronger effect = lower value 0.979 and 0.922 | locus YJL115W, strain asf1, stronger effect = lower value 0.975 | locus YJL129C, strain trk1, stronger effect = lower value 0.884 | locus YJL134W, strain LCB3, stronger effect = lower value 1.02 | locus YJL154C, strain vps35, stronger effect = lower value 0.97 | locus YJL164C, strain tpk1, stronger effect = lower value 0.949 | locus YJL166W, strain qcr8, stronger effect = lower value 0.97 | locus YJL168C, strain set2, stronger effect = lower value 1 | locus YJL187C, strain SWE1 (second series), stronger effect = lower value 1.01 | locus YJL187C, strain SWE1, stronger effect = lower value 0.981 | locus YJR043C, strain POL32, stronger effect = lower value 1.02 | locus YJR066W, strain TOR1, stronger effect = lower value 0.886
active: locus YDR137W, strain rgp1, stronger effect = lower value 0.807
